24 compounds from PubChem BioAssay (Tox21) can be followed below.

Assay [1] in a line: qHTS assay for small molecule agonists of the p53 signaling pathway (AID 651631; calls by dose curve; note: nearly all actives have a fitted effect of over 15% in size). The method in brief:
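Readout was fluorescence from the LiveBLAzer FRET substrate, applied for 2 h at room temperature after 16 h compound exposure at 37 °C. Cells were the p53RE-bla HCT-116 line, with beta-lactamase driven by p53 response elements.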
On the technique in general: Quantitative high-throughput screening tests each substance at several concentrations.

The nature of assay [2]: qHTS assay for small molecules that induce genotoxicity in human embryonic kidney cells expressing luciferase-tagged ATAD5 (AID 651632). Note: nearly all actives have a fitted effect of over 15% in size. The procedure, abridged: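 HEK293T cells carrying a luciferase reporter tagged to ATAD5 were exposed to compound or DMSO vehicle for 16 hr at 37C, 5% CO2. Amplite was added, and after 30 min at room temperature luciferase activity was read as a marker of ATAD5 induction.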

Assay [3] is described as follows: qHTS assay for small molecule agonists of the p53 signaling pathway - cell viability (AID 651633; calls by dose curve; note: series mostly up to about 83 µM; nearly all actives have a fitted effect of over 30% in size). The method in brief:
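p53RE-bla cells were treated with compound for 16 hours at 37 C. Cytotoxicity was then measured as CellTiter-Glo luminescence after 30 min at room temperature.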

Assay [4] can be described thus: qHTS assay for small molecules that induce genotoxicity in human embryonic kidney cells expressing luciferase-tagged ATAD5 - cell viability (AID 651634; calls by dose curve; note: nearly all actives have a fitted effect of over 25% in size; note: potency is the fitted concentration of half-maximal effect). The method in brief: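 HEK293T cells expressing luciferase-tagged ATAD5 were exposed to compound or DMSO for 15.5 hr at 37C, 5% CO2. Viability was then read as live-cell protease activity by CellTiter-Fluor fluorescence after 30 min at 37C.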

Assay [5] in a line: qHTS assay for small molecule disruptors of the mitochondrial membrane potential - cell viability (AID 720634; calls by dose curve;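 note: human HepG2 liver cancer cells; series mostly up to about 83 µM; nearly all actives have a fitted effect of over 20% in size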). The procedure, abridged: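 HepG2 cells seeded overnight at 37 C, then exposed to compound or DMSO for 1 hr at 37 C, 5% CO2. m-MPI dye added, then CellTiter-Glo for 30 min at room temperature; viability read as ATP luminescence.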
Assay [6] is described as follows: qHTS assay to test for compound auto fluorescence at 590 nm (red) in HepG2 cells (AID 720674). The procedure, abridged: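 Fluorescence at 590 nm emission following 540 nm excitation was recorded from HepG2 wells one hour after compound transfer, with DMSO-only wells as vehicle and Rose Bengal sodium equivalency as the scale.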
A short description of assay [7]: qHTS assay to test for compound auto fluorescence at 535 nm (green) in HepG2 cells (AID 720675).
Assay [8] is described as follows: qHTS assay to test for compound auto fluorescence at 460 nm (blue) in HEK293 cells (AID 720678). The method in brief: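 After cell attachment (4-5 hr, 37C), compounds were pinned onto HEK293 monolayers in 10% dialyzed FBS medium. The blue channel (405/460 nm) was read following overnight culture. Equivalency was calculated against triamterene.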
Assay [9] in a line: qHTS assay to test for compound auto fluorescence at 590 nm (red) in HEK293 cells (AID 720679). The procedure, abridged: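 Plates of HEK293 cells (10% dialyzed FBS) are treated with 23 nL compound or DMSO vehicle after a 4-5 hr attachment period, incubated overnight at 37C, and read for red fluorescence at 540/590nm.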
The nature of assay [10]: qHTS assay for small molecule disruptors of the mitochondrial membrane potential (AID 720635). Note: potency is the fitted concentration of half-maximal effect. The procedure, abridged:
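HepG2 cells exposed to compound 1 hr at 37C, then Mito-MPS dye 30 min. Ratio read of aggregate (540/590 nm) versus monomer (490/535 nm) fluorescence.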

Values without a mark were called inactive. Inconclusive results are not listed. The source made the active and inactive calls. Unless noted, calls come from the whole dose curve; as a rule, active = well fitted curve in the direction sought with a large enough effect in the repeat runs; inconclusive = weak or mixed curves; inactive = no such curve, though single readings can be large; an effect the other way counts as inactive or inconclusive.
% is set by controls: 0 for no effect and ±100 for the full control effect.

With `Cc1cccc(C(=O)O)c1[N+](=O)[O-]`, the compound was classed as inactive in assay [1], in assay [2], in assay [3], in assay [5], in assay [6] and in assay [7]. The call in assay [8] and in [9] was inactive. For the same compound, the Potency result in [4] is “inactive”.

In the case of `CCN(Cc1cccc(S(=O)(=O)O)c1)c1ccccc1`, the compound was called inactive in assay [1], in [2], in assay [3], in [5], in assay [6] and in [7]. For the same compound, the result in [8] and in assay [9] was inactive. For the same compound, the Potency result in assay [4] was “inactive”.

As for `OCCCCCCCl`, the compound was classed as inactive in assay [1], in [2], in assay [3], in [5], in [6] and in [7]. Further, the call in assay [8] and in assay [9] was inactive. In addition, in assay [4], the Potency entry was “inactive”.

Take `C=CCCCCCCCCCCC`: the activation is -4.17% [at 8.3 µM] in assay [1] and 1.83% [at 8.08 µM] in assay [2]. For the same compound, the activity change, negative = cytotoxicity was 6.07% [at 8.08 µM] in [3] and 9.56% [at 8.08 µM] in [5]. Besides, the activity, negative = cytotoxicity in assay [4] was -5.67% [at 8.08 µM]. Further, the ratio activity, negative = MMP loss in assay [10] was -12.5% [at 8.08 µM]. In addition, the fluorescence, relative to Rose Bengal in assay [6] is 0.0415% [at 3.72 µM]. Besides, the fluorescence, % of fluorescein control in assay [7] was 0.103% [at 3.72 µM]. The fluorescence, % of triamterene in [8] is -0.171% [at 3.72 µM]. Besides, the fluorescence, % of fluorescent control in assay [9] is -0.0532% [at 3.72 µM].

On to `CCNC(=O)NCCCOc1cccc(CN2CCCCC2)c1`, for which the compound was called inactive in assay [1], in [2], in assay [3], in assay [5], in [6] and in assay [7]. The outcome in assay [8] and in [9] was inactive. Also, the Potency result in [4] was “inactive”.

Turning to `NC(=O)NNC(N)=O`, the call in [1], in assay [2], in assay [3], in assay [5], in [6] and in assay [7] was inactive. Moreover, the compound was called inactive in assay [8] and in [9]. In addition, in assay [4], the Potency entry is “inactive”.

Turning to `CC(C)COC(=O)/C=C/c1ccccc1`, the result in [1], in [2], in assay [3], in assay [5], in assay [6] and in assay [7] was inactive. Further, the outcome in [8] and in assay [9] was inactive. The Potency entry in [4] and in [10] was “inactive” each time.

For the compound `C=COCCOCCOC=C`, the call in [1], in assay [2], in assay [3], in assay [5], in assay [6] and in assay [7] was inactive. Besides, the call in assay [8] and in assay [9] was inactive. In addition, the Potency result in [4] and in assay [10] was “inactive” throughout.

As for `C=C[Si](C)(C)O[Si](C)(C)C=C`, the compound was called inactive in [1], in assay [2], in [3], in assay [5], in assay [6] and in [7]. Also, the call in assay [8] and in assay [9] was inactive. The Potency result in assay [4] and in [10] was “inactive” in each case.

Take `CCCCCCCCCCCCCCCC(=O)NCCO`: the outcome in assay [1], in assay [2], in assay [3], in assay [5], in [6] and in [7] was inactive. The call in assay [8] and in assay [9] was inactive. The Potency result in assay [4] was “inactive”.

For `Cc1cc(O)c2c(c1)C(=O)c1cccc(O)c1C2=O`, the compound was classed as inactive in assay [1], in assay [2], in assay [3], in assay [5], in assay [6] and in assay [7]. For the same compound, the compound was classed as inactive in assay [8] and in [9]. Further, the Potency result in [4] was “inactive”. The Potency in [10] was 11.9 µM (active).

Consider `CC(=O)c1ccc2c(c1)CCCC2`, for which the compound was classed as inactive in [1], in [2], in [3], in assay [5], in assay [6] and in [7]. Besides, the result in [8] and in [9] was inactive. Moreover, the Potency result in assay [4] is “inactive”.

Turning to `COc1cc([N+](=O)[O-])ccc1N`, the compound was called inactive in assay [1], in [2], in assay [3], in assay [6], in [7] and in [8]. For the same compound, in assay [9], the compound was classed as inactive. Moreover, the Potency in assay [4] is 54.5 µM (active).

On to `Cc1ccc2c(c1)c1c3n2CCNC3CCC1` (stereo not given), for which the outcome in assay [1], in assay [2], in assay [3], in [5], in assay [6] and in assay [7] was inactive. Also, the result in assay [8] and in assay [9] was inactive. For the same compound, the Potency entry in assay [4] is “inactive”.

Turning to `SCCSCCS`, the compound was called inactive in assay [1], in assay [2], in assay [3], in assay [5], in [6] and in assay [7]. The compound was classed as inactive in [8] and in assay [9]. Also, in assay [4], the Potency entry was “inactive”.

`CO[Si](CCCS)(OC)OC`: the outcome in assay [1], in [2], in assay [3], in [5], in assay [6] and in [7] was inactive. The outcome in assay [8] and in [9] was inactive. The Potency result in assay [4] was “inactive”.

Turning to `BrC/C=C/CBr`, the result in assay [1], in assay [2], in [3] and in assay [5] was inactive. Moreover, the Potency result in [4] was “inactive”. The fluorescence, % of fluorescein control in [7] was -0.0535% [at 18.6 µM]. Moreover, the fluorescence, % of triamterene in assay [8] is 0.0974% [at 18.6 µM]. Further, the fluorescence, % of fluorescent control in assay [9] is 0.0091% [at 18.6 µM].

Turning to `CCNC(=O)/C=C/c1cccc(Br)c1`, the result in [1], in assay [2], in assay [3], in assay [6], in assay [7] and in assay [8] was inactive. For the same compound, the compound was classed as inactive in assay [9]. For the same compound, the Potency result in assay [4] is “inactive”.

Regarding `CCCCCCCCCCCCCCCCI`, the compound was called inactive in [1], in assay [2] and in [3]. Further, the Potency result in assay [4] and in assay [10] was “inactive” each time. Besides, the fluorescence, % of fluorescein control in [7] is -0.0199% [at 18.6 µM]. The fluorescence, % of triamterene in assay [8] is 0.0613% [at 18.6 µM]. Further, the fluorescence, % of fluorescent control in assay [9] is 0.21% [at 18.6 µM].

On to `O=C1CC[C@H](C(=O)N2CCCCC2)N1`, for which the compound was called inactive in [1], in assay [2], in assay [3], in assay [5], in [6] and in [7]. For the same compound, the call in [8] and in [9] was inactive. In addition, in [4], the Potency entry was “inactive”.

Take `Nc1ccnc(=O)[nH]1`: the call in assay [1], in assay [2], in assay [3], in assay [7], in assay [8] and in assay [9] was inactive. In addition, the Potency result in assay [4] and in assay [10] was “inactive” each time.

Take `CC(C)=CC(C)(C)C`: the compound was classed as inactive in [1], in assay [2], in assay [3], in assay [5], in assay [7] and in assay [8]. In [9], the outcome was inactive. Moreover, the Potency entry in assay [4] is “inactive”.

On to `CNC(=O)NC`, for which the compound was called inactive in [1], in assay [2], in assay [3], in assay [6], in [7] and in assay [8]. Moreover, the result in assay [9] was inactive. The Potency result in [4] and in [10] was “inactive” in each case.

Consider `CCCCCCCCOC(C)=O`, for which the outcome in assay [1], in assay [2], in assay [3], in assay [5], in assay [6] and in [7] was inactive. Also, the outcome in assay [8] and in assay [9] was inactive. Besides, in [4], the Potency entry is “inactive”.
